This assay has as its target T1, CRBN, Q96SW2.
T1 chain: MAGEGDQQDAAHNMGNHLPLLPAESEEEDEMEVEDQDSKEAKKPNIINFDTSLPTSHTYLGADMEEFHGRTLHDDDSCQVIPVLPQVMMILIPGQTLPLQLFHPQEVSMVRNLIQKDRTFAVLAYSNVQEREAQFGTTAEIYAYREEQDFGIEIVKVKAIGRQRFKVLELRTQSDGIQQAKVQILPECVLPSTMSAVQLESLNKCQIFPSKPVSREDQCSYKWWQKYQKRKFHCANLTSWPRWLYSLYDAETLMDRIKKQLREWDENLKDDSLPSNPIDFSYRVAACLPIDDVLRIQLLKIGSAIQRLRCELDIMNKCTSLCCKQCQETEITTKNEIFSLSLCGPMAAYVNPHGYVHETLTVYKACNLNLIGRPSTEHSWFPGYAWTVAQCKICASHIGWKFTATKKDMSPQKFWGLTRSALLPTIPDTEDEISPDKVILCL
Briefly: log2 fold change of degron read counts, EGFP-low vs EGFP+ sorted cells (limma voom), compound-induced degradation; higher = more compound-induced degradation of the degron-EGFP fusion; degrons are variants of IKZF1/3 zinc finger 2; compound dose not given here. Particulars: Jurkat, 18 h.

Where [1] appears, read: compound: compound 19 (5-tert-butyl-thalidomide).
The mark [2] stands for this setting: compound: compound 22 (5-morpholino-thalidomide).
The mark [3] stands for this setting: compound: compound 33 (diphenyl IMiD analogue).

Whole data set: some 8,300 sequences, median “log2 fold change of degron read counts, EGFP-low vs EGFP+ sorted cells (limma voom), compound-induced degradation” near -1.1, cut for the highest 2% near 3.2. The entries come from a sample that favours the highest values as a whole.
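Also: pooled lentiviral library of zinc finger degron-EGFP fusions in mCherry-positive Jurkat cells, FACS-sorted after compound exposure, with degron abundance counted by next-generation sequencing.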

Turning to FTCEICGRVFTQKGNLLRHIKL [46F_47T_49E_50I_52G_53R_54V_55F_67L_, Q9UKT9], the “log2 fold change of degron read counts” value runs as follows: under setting [1], -2.27; under setting [2], -1.55; under setting [3], -0.702; (compound: thalidomide) -0.137.
For FRCPICGRLFTQKGNLLRHIKL [46F_47R_49P_50I_52G_53R_54L_55F_67L_, Q9UKT9], the “log2 fold change of degron read counts” value under setting [1] was -1.83, the “log2 fold change of degron read counts” value under setting [2] is -0.827, the “log2 fold change of degron read counts” value under setting [3] was determined as 0.758 and the “log2 fold change of degron read counts” value (compound: thalidomide) came out at 0.687.
As for FDCPICGRMFTQKGNLLRHIKL [46F_47D_49P_50I_52G_53R_54M_55F_67L_, Q9UKT9], the “log2 fold change of degron read counts” value is -0.392 under setting [1], -0.463 under setting [2], 1.09 under setting [3] and 1.7 (compound: thalidomide).
For FRCNQCGHRFTQKGNLLRHIKL [46F_47R_49N_50Q_52G_53H_54R_55F_67L_, Q9UKT9], in that order: -2.19, -2.67, -2.63 and -2.17.
For FCCEVCGACFTQKGNLLRHIKL [46F_47C_49E_50V_52G_53A_54C_55F_67L_, Q9UKT9], in that order: 2.54, 2.27, 2.88 and 2.26.
Turning to FFCEVCGACFTQKGNLLRHIKL [46F_47F_49E_50V_52G_53A_54C_55F_67L_, Q9UKT9], the “log2 fold change of degron read counts” value under setting [1] turned out to be 3.55, the “log2 fold change of degron read counts” value under setting [2] came to 3.51, the “log2 fold change of degron read counts” value under setting [3] was 2.56 and the “log2 fold change of degron read counts” value (compound: thalidomide) was found to be 1.24.
Regarding FACEVCGACFTQKGNLLRHIKL [46F_47A_49E_50V_52G_53A_54C_55F_67L_, Q9UKT9], the “log2 fold change of degron read counts” value under setting [1] was found to be 3.76, the “log2 fold change of degron read counts” value under setting [2] is 2.16, the “log2 fold change of degron read counts” value under setting [3] was 1.45 and the “log2 fold change of degron read counts” value (compound: thalidomide) was determined as 0.401.
For FHCEVCGACFTQKGNLLRHIKL [46F_47H_49E_50V_52G_53A_54C_55F_67L_, Q9UKT9], in that order: 2.22, 2.25, 1.49 and 0.274.
In the same order, the values of FECEVCGACFTQKGNLLRHIKL [46F_47E_49E_50V_52G_53A_54C_55F_67L_, Q9UKT9] are 0.0523, -1.58, 1.91 and 2.18.
For FWCEVCGACFTQKGNLLRHIKL [46F_47W_49E_50V_52G_53A_54C_55F_67L_, Q9UKT9], in that order: 3.64, 3.77, 2.8 and 1.25.
Turning to FGCEVCGACFTQKGNLLRHIKL [46F_47G_49E_50V_52G_53A_54C_55F_67L_, Q9UKT9], the “log2 fold change of degron read counts” value amounted to 3.58 under setting [1], 2.6 under setting [2], 1.86 under setting [3] and 0.497 (compound: thalidomide).
With FKCEVCGACFTQKGNLLRHIKL [46F_47K_49E_50V_52G_53A_54C_55F_67L_, Q9UKT9], the “log2 fold change of degron read counts” value by setting is: under setting [1], -0.0189; under setting [2], -2.37; under setting [3], -2.27; (compound: thalidomide) -0.751.
For FDCEVCGACFTQKGNLLRHIKL [46F_47D_49E_50V_52G_53A_54C_55F_67L_, Q9UKT9], in that order: 0.736, -1.47, 0.552 and -0.0895.
As for FNCEVCGACFTQKGNLLRHIKL [46F_47N_49E_50V_52G_53A_54C_55F_67L_, Q9UKT9], the “log2 fold change of degron read counts” value by setting is: under setting [1], 2.1; under setting [2], 0.177; under setting [3], 0.1; (compound: thalidomide) -0.55.
In the same order, the values of LECNQCGFWCTQKGNLLRHIKL [46L_47E_49N_50Q_52G_53F_54W_55C_67L_, Q9UKT9] are -1.99, -1.69, -1.79 and -1.63.
As for FYCDICGAVFTQKGNLLRHIKL [46F_47Y_49D_50I_52G_53A_54V_55F_67L_, Q9UKT9], the “log2 fold change of degron read counts” value reads like this: under setting [1], 2.92; under setting [2], 2.45; under setting [3], 1.34; (compound: thalidomide) -1.18.
In the same order, the values of FCCNQCGRTFTQKGNLLRHIKL [46F_47C_49N_50Q_52G_53R_54T_55F_67L_, Q9UKT9] are -2.96, -2.98, -2.8 and -2.49.
In the same order, the values of FKCNQCGRHFTQKGNLLRHIKL [46F_47K_49N_50Q_52G_53R_54H_55F_67L_, Q9UKT9] are -2.42, -3.25, -2.92 and -2.39.

The values are drawn from the supplement of paper PMC12645437, “Orthogonal IMiD-Degron Pairs Induce Selective Protein Degradation in Cells” (ACS Chemical Biology, 2025).
